# Source: PubChem BioAssay AID999 (SRMLSC, 2007)
# Calls of active or inactive are those of the source.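 How the source made its calls: active means viability at or below 21.59%, 3 SD under the median of tested compounds; inactive means the rest.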
# Assay: viability loss in PTEN-deleted cells – cell-based, validation, diverse DP compound set (AID 999);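 further: 100% = median luminescence of untreated cell control wells and 0% = no signal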
# Conditions: HCT116 PTEN-null viability, CellTiter-Glo, 60 h; at 10 µM; stronger effect = lower value
row,SMILES,viability
1,CCOC(=O)c1c(N)sc(C)c1-c1ccccc1,105% (inactive)
2,CC1(C)OC2CC(=O)OCC23C1CC(=O)C1(C)C3CC[C@@]2(C)[C@H](c3ccoc3)OC(=O)C3OC312 (stereo not given in full),97.3% (inactive)
3,O=c1[nH]cc(F)c(=O)[nH]1,58.9% (inactive)
4,CC(C)=CCC[C@](C)(O[C@@H]1O[C@H](CO)[C@@H](O)[C@H](O)[C@H]1O)[C@H]1CC[C@]2(C)[C@@H]1[C@H](O)C[C@@H]1[C@@]3(C)CC[C@H](O[C@@H]4O[C@H](CO)[C@@H](O)[C@H](O)[C@H]4O[C@@H]4O[C@H](CO)[C@@H](O)[C@H](O)[C@H]4O)C(C)(C)[C@@H]3[C@@H](O)C[C@]12C,92% (inactive)
5,Nc1c(N=Nc2ccc(-c3ccc(N=Nc4cc(S(=O)(=O)O)c5ccccc5c4N)cc3)cc2)cc(S(=O)(=O)O)c2ccccc12,86.5% (inactive)
6,COc1ccc(CCN2CCC(Nc3nc4ccccc4n3Cc3ccc(F)cc3)CC2)cc1,16.6% (active)
7,COc1cc2c(c(OC)c1OC)-c1ccc(OC)c(=O)cc1[C@@H](NC(C)=O)CC2,32.5% (inactive)
8,O=c1[nH]cnc2ccccc12,82.7% (inactive)
9,COc1ccc2cc3[n+](cc2c1OC)CCc1cc2c(cc1-3)OCO2,82.9% (inactive)
10,COc1cccc2c1C(=O)c1c(O)c3c(c(O)c1C2=O)C[C@@](O)(C(=O)CO)C[C@@H]3OC1C[C@@H](N)[C@H](O)[C@H](C)O1 (stereo not given in full),27.7% (inactive)
11,Cc1cc2c(C(C)C)c(O)c(O)c(C=O)c2c(O)c1-c1c(C)cc2c(C(C)C)c(O)c(O)c(C=O)c2c1O,13% (active)
12,C=CCc1ccc(O)c(-c2cc(CC=C)ccc2O)c1,98.7% (inactive)
13,CCC[C@@H]1C[C@@H](C(=O)NC(C(C)Cl)[C@H]2O[C@H](SC)[C@H](O)[C@@H](O)[C@H]2O)N(C)C1 (stereo not given in full),100% (inactive)
14,O=c1c(-c2ccc(O)cc2)coc2cc(O)ccc12,89.7% (inactive)
15,CCC(C)CCCCC(=O)N[C@@H](CCN)C(=O)N[C@H](C(=O)N[C@@H](CCN)C(=O)N[C@H]1CCNC(=O)C([C@@H](C)O)NC(=O)[C@@H](CCN)NC(=O)[C@H](CCN)NC(=O)[C@H](CC(C)C)NC(=O)[C@@H](CC(C)C)NC(=O)[C@H](CCN)NC1=O)[C@@H](C)O (stereo not given in full),96% (inactive)
16,O=C1OC(c2cc(I)c(O)c(I)c2)(c2cc(I)c(O)c(I)c2)c2ccccc21,93.5% (inactive)
17,CN(C)c1ccc(/C=C2\C(=O)Nc3ccccc32)cc1,86.2% (inactive)
18,CC(=O)N1CCN(c2ccc(OC[C@H]3CO[C@](Cn4ccnc4)(c4ccc(Cl)cc4Cl)O3)cc2)CC1,70.7% (inactive)
19,Clc1ccc2ncnc(NCc3ccc4c(c3)OCO4)c2c1,83.1% (inactive)
20,COC(=O)Nc1nc2ccc(C(=O)c3cccs3)cc2[nH]1,50.2% (inactive)
21,Cc1cc(CC(=O)O)n(C)c1C(=O)c1ccc(Cl)cc1,95.5% (inactive)
22,CCN(CC)C(=S)SSC(=S)N(CC)CC,89.6% (inactive)
23,CC(C)=CCC/C(C)=C/COc1ccc2ccc(=O)oc2c1,91.9% (inactive)
24,C=C(CCC12O[C@H](C(=O)O)[C@@](O)(C(=O)O)[C@](C(=O)O)(O1)[C@H](OC(=O)/C=C/[C@@H](C)C[C@@H](C)CC)[C@H]2O)[C@@H](OC(C)=O)[C@H](C)Cc1ccccc1,98.3% (inactive)
25,NS(=O)(=O)c1cc(C(=O)O)c(NCc2ccco2)cc1Cl,104% (inactive)
26,C[C@H](CS)C(=O)N1CCC[C@H]1C(=O)O,93.9% (inactive)
27,COc1ccc(-c2cc(C(=O)O)no2)cc1,97.7% (inactive)
28,CCOC(=O)C(C)(C)Oc1ccc(Cl)cc1,100% (inactive)
29,O=C1OC2(c3ccc(O)cc3Oc3cc(O)ccc32)c2ccccc21,96% (inactive)
30,c1ccc2nc3ccccc3cc2c1,99.8% (inactive)
